The values below come from PubChem BioAssay (NCI).

Some test systems named below: DU-145 prostate; K-562 leukemia; MALME-3M melanoma; MDA-MB-231 breast; RXF 393 renal; SF-268 CNS; SF-295 CNS; SF-539 CNS; UACC-257 melanoma; M14 melanoma; HCT-15 colon; HT29 colon; SNB-75 CNS; SNB-19 CNS; U251 CNS; PC-3 prostate; SK-MEL-5 melanoma; UACC-62 melanoma; LOX IMVI melanoma; SK-MEL-28 melanoma.
What all share (test): NCI-60 one-dose screen, 48 h (100 = growth as untreated, 0 = no growth, -100 = all killed)
Conditions in all cases: 10 µM unless noted

The panel holds about 83,000 compounds, 20% with a hit somewhere; the sample as a whole holds those more often.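 Each cell line was grown in a 96-well plate and treated with one concentration of compound for 48 hours. Values below 10 were considered active.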 Values without a mark were called inactive. The source made the active and inactive calls.

`CC(=O)O[C@@H]1C[C@]2(C(C)C)O[C@@]1(C)[C@@H]1CCC(C)=C1[C@@H]2OC(=O)/C=C/c1ccccc1`: the growth was 101% in the test on DU-145 prostate; 81.7% in the test with K-562 leukemia; 86.4% with MALME-3M melanoma; 84.1% with MDA-MB-231 breast; 30.8% in the test on RXF 393 renal; 80.8% with SF-268 CNS. For the same compound, the growth in the test with SF-295 CNS was 92.1%; in the test on SF-539 CNS, 101%; in the test on UACC-257 melanoma, 90.5%; in the test on M14 melanoma, 93.6%; in the test on HCT-15 colon, 87.2%; in the test with HT29 colon it was 74.8%. Further, the growth was 89.1% in the test with SNB-75 CNS; 102% with SNB-19 CNS; 91.2% in the test on U251 CNS; 56.5% in the test with PC-3 prostate; 90.7% in the test with SK-MEL-5 melanoma; 83.6% with UACC-62 melanoma. The growth in the test with LOX IMVI melanoma was 83.3%; with SK-MEL-28 melanoma, 97.3%.
`COc1ccc(CNc2c3ccccc3nc3ccccc23)cc1`: the growth in the test on DU-145 prostate is 48%; in the test on K-562 leukemia it was 6.97% (active); in the test with MALME-3M melanoma, 40%; in the test on MDA-MB-231 breast it was 47.4%; with RXF 393 renal, 27.6%; in the test on SF-268 CNS, 63.4%. Also, the growth with SF-295 CNS was 39.1%; with SF-539 CNS, 27.5%; in the test on UACC-257 melanoma, 52.3%; in the test with M14 melanoma, 37.1%; in the test with HCT-15 colon it was 22%; with HT29 colon it was 19.3%. In addition, the growth in the test on SNB-75 CNS is 61.8%; in the test on SNB-19 CNS, 34%; with U251 CNS, 36.5%; in the test with PC-3 prostate, 34%; in the test on SK-MEL-5 melanoma, 62.2%; in the test on UACC-62 melanoma it was 55.8%. In addition, the results for the growth with LOX IMVI melanoma and in the test with SK-MEL-28 melanoma were 20.9% and 79.6%, respectively.
For `Cc1nc2sc(C(=O)Nc3cccc(Br)c3)c(N)c2cc1C(O)c1ccccc1` (stereo not given), the growth is 23.8% in the test with DU-145 prostate; 7.97% (active) in the test on K-562 leukemia; 55% in the test on MALME-3M melanoma; 24.2% in the test with MDA-MB-231 breast; 28.2% in the test with RXF 393 renal; 42.4% with SF-268 CNS. Also, the growth in the test on SF-295 CNS is 40.2%; in the test on SF-539 CNS, 6.22% (active); in the test on UACC-257 melanoma, 38.8%; in the test with M14 melanoma, 16.7%; with HCT-15 colon it was 21%; in the test on HT29 colon it was 18.1%. The growth in the test on SNB-75 CNS was 55.4%; with SNB-19 CNS it was 33.8%; in the test with U251 CNS, 11.1%; in the test with PC-3 prostate it was 30.2%; in the test on SK-MEL-5 melanoma it was 17.9%; in the test with UACC-62 melanoma, 26.2%. The growth in the test on LOX IMVI melanoma is 48%; in the test on SK-MEL-28 melanoma, 61.9%.
With `Cc1ccc(-c2nc([P+](c3ccccc3)(c3ccccc3)c3ccccc3)c(S(=O)(=O)c3ccc(C)cc3)o2)cc1`, the growth in the test on DU-145 prostate was 25.5%; with K-562 leukemia it was 4.12% (active); with MALME-3M melanoma, -0.571% (active); with MDA-MB-231 breast it was 3.47% (active); in the test with RXF 393 renal, -28.6% (active); with SF-268 CNS it was 45.5%. For the same compound, the growth is 81% in the test with SF-295 CNS; -65.6% (active) in the test on SF-539 CNS; 3.98% (active) with UACC-257 melanoma; 19.3% with M14 melanoma; 4.17% (active) with HCT-15 colon; 0% (active) with HT29 colon. In addition, the growth is -11.3% (active) in the test on SNB-75 CNS; 53.5% in the test with SNB-19 CNS; 3.23% (active) in the test on U251 CNS; 11.2% in the test on PC-3 prostate; 48.7% in the test on SK-MEL-5 melanoma; 26.1% in the test with UACC-62 melanoma. Moreover, the growth with LOX IMVI melanoma was -31.7% (active); with SK-MEL-28 melanoma, 24.6%.
As for `COc1ccc(/C=C(\C#N)n2nnc3cc(Cl)ccc32)cc1`, the growth is -14.9% (active) in the test on DU-145 prostate; 8.41% (active) in the test with K-562 leukemia; 34.6% in the test with MALME-3M melanoma; -56.3% (active) in the test on MDA-MB-231 breast; -55.2% (active) in the test with RXF 393 renal; 27.6% with SF-268 CNS. The growth was -20.9% (active) with SF-295 CNS; -60.5% (active) in the test with SF-539 CNS; 53% in the test on UACC-257 melanoma; -19.1% (active) with M14 melanoma; 0.0447% (active) in the test on HCT-15 colon; 2.07% (active) with HT29 colon. Besides, the growth is -47.6% (active) in the test on SNB-75 CNS; 9.63% (active) in the test with SNB-19 CNS; 5.37% (active) with U251 CNS; 18.8% in the test on PC-3 prostate; -17.5% (active) in the test with SK-MEL-5 melanoma; 9.49% (active) in the test on UACC-62 melanoma. The results for the growth in the test on LOX IMVI melanoma and with SK-MEL-28 melanoma were -45.7% (active) and 31.3%, respectively.
In the case of `N#Cc1nc(-c2ccc(F)cc2)oc1S(=O)(=O)N1CCCCC1`, the growth is 99% in the test on DU-145 prostate; 7.64% (active) in the test on K-562 leukemia; 42.8% in the test on MALME-3M melanoma; 78.1% in the test on MDA-MB-231 breast; 55.4% in the test on RXF 393 renal; 106% in the test on SF-268 CNS. For the same compound, the growth is 104% in the test on SF-295 CNS; 72.6% in the test with SF-539 CNS; 91.2% in the test on UACC-257 melanoma; 68.7% in the test with M14 melanoma; -22.4% (active) in the test with HCT-15 colon; 32.3% in the test with HT29 colon. The growth is 92% in the test with SNB-75 CNS; 96.5% in the test with SNB-19 CNS; 91.2% in the test with U251 CNS; 92.1% in the test with PC-3 prostate; 88.7% in the test on SK-MEL-5 melanoma; 94% in the test with UACC-62 melanoma. Also, the growth was 1.69% (active) in the test with LOX IMVI melanoma and 102% in the test on SK-MEL-28 melanoma.
With `COc1ccccc1NC(=O)N=Nc1c(O)[nH]c2ccccc12`, the growth with DU-145 prostate was 102%; in the test on K-562 leukemia, 91.2%; in the test on MALME-3M melanoma, 95.8%; in the test on MDA-MB-231 breast it was 82.7%; in the test with RXF 393 renal, 100%; with SF-268 CNS it was 99.1%. In addition, the growth is 94.1% with SF-295 CNS; 98.3% with SF-539 CNS; 89% in the test with UACC-257 melanoma; 95.1% in the test with M14 melanoma; 94.4% in the test on HCT-15 colon; 105% in the test with HT29 colon. Besides, the growth in the test with SNB-75 CNS is 82.7%; in the test on SNB-19 CNS, 89.7%; with U251 CNS, 97.3%; with PC-3 prostate it was 89.7%; in the test with SK-MEL-5 melanoma, 94.1%; in the test with UACC-62 melanoma, 79.2%. Moreover, the values for the growth with LOX IMVI melanoma and in the test on SK-MEL-28 melanoma were 98.2% and 104%, respectively.
On to `COc1cc2nc3cc([N+](=O)[O-])ccc3c(NCCNCC(C)O)c2cc1OC` (stereo not given), for which the growth is -7.42% (active) in the test on DU-145 prostate; 0.179% (active) with K-562 leukemia; -74.1% (active) in the test with MALME-3M melanoma; -39.5% (active) in the test on MDA-MB-231 breast; -56% (active) with RXF 393 renal; -15.4% (active) in the test on SF-268 CNS. Also, the growth with SF-295 CNS is 17.1%; in the test on SF-539 CNS, -21.6% (active); in the test on UACC-257 melanoma, -56% (active); with M14 melanoma, -66.1% (active); in the test on HCT-15 colon it was 23.4%; with HT29 colon, 2.64% (active). For the same compound, the growth in the test on SNB-75 CNS is -59.9% (active); with SNB-19 CNS, -10.4% (active); in the test with U251 CNS, -25.3% (active); in the test with PC-3 prostate, -38.6% (active); in the test with SK-MEL-5 melanoma it was -82.4% (active); in the test on UACC-62 melanoma, -56.8% (active). Besides, the growth in the test with LOX IMVI melanoma is -35.7% (active); with SK-MEL-28 melanoma, -20% (active).
